An excerpt weighted towards active compounds, which were near 7.3% of everything screened.
ELG1 genotoxic: induces genotoxicity in HEK293T cells with luciferase-tagged ELG1. HEK293T ELG1-luciferase reporter, luminescence, 16 h. Potency, µM (top dose mostly 46 µM), most hits filed as activators. 330,000 compounds, 1.3% hits; further: nearly all actives have a fitted effect of over 60% in size
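HEK293T cells expressing luciferase-tagged ELG1 were exposed to compound or DMSO vehicle for 16 hr at 37 °C and 5% CO2. Luciferase activity was then measured with ONE-Glo after 30 min at room temperature.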
Luc counter: counter-screen: inhibitors of Kinase-Glo firefly luciferase; 200,000 compounds, 0.28% hits; Kinase-Glo luciferase, ATP luminescence, 8 min; Potency, µM (top dose mostly 38.3 µM), actives largely listed as inhibitors; AID 1379; further: nearly all actives have a fitted effect of over 60% in size
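Compound is pinned into ATP-containing buffer (10 uM ATP, imidazole pH 7.2, 7 mM MgCl2). Kinase-Glo luciferase reagent is then added. Light output is recorded following an 8-min room-temperature incubation.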
FLuc modulator: inhibits or activates purified firefly luciferase, miR-21 counter-screen; Potency, µM (series often up to 57.5 µM), usual class: inhibitors; P08659; purified FLuc, Km substrates, luminescence inhibition; 360,000 compounds, 6.9% hits; AID 588342; further: nearly all actives have a fitted effect of over 55% in size
Target sequence (P08659 whole entry, looked up): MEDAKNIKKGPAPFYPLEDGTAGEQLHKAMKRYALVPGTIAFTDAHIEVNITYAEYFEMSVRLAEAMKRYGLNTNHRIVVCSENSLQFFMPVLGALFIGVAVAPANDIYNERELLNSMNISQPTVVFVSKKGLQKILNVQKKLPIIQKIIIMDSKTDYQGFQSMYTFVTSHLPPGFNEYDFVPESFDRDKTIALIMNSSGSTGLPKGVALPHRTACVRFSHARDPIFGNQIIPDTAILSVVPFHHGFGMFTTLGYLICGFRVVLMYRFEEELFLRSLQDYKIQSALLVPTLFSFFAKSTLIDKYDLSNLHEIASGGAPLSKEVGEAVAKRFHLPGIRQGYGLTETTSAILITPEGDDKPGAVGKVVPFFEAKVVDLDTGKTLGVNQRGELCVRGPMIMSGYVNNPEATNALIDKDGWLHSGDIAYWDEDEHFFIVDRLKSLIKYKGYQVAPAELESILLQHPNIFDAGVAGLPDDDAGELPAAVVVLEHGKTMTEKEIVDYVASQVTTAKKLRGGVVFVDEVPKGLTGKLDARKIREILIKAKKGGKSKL
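Biochemical qHTS of compounds, final roughly 60 µM downward over six points, against 10 nM purified firefly luciferase using Km concentrations of substrates (10 uM D-luciferin, 10 uM ATP) in Tris acetate pH 7.5 buffer; luminescence output.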
SMN2 splice enh: increases expression of the SMN2 splice variant; HEK293 SMN2-luciferase splicing reporter, luminescence, 30-36 h; Potency, µM (top dose mostly 46.1 µM), actives largely listed as activators; 210,000 compounds, 2.8% hits; AID 1458; further: nearly all actives have a fitted effect of over 55% in size
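HEK293 cells carry an SMN2 minigene-luciferase reporter in which exon 7 inclusion puts luciferase in frame. Cells were seeded at 2000 cells/well, attached for 10-12 hours, then exposed to compounds for 30-36 hours at 37C before ONE-Glo luminescence.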
Rab9 prom act: activates the Rab9 promoter; Huh7 Rab9 promoter-luciferase reporter, luminescence, 24 h; Potency, µM (doses to about 9.22 µM), usual class: activators; 320,000 compounds, 2.8% hits; further: nearly all actives have a fitted effect of over 60% in size
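Measured in stably transfected Huh7 cells bearing a Rab9 promoter–luciferase construct: 24 h compound treatment at 37 °C, followed by luminescence detection.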
NPC1 prom act: activates the NPC1 promoter | 320,000 compounds, 2.4% hits | AID 485313 | Huh7 NPC1 promoter luciferase reporter, 24 h | Potency, µM (doses to about 9.22 µM), actives largely listed as activators; further: nearly all actives have a fitted effect of over 60% in size
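Compounds in DMSO were transferred onto Huh7 NPC1-luciferase reporter cells pre-incubated 2 h; after 24 h at 37 °C, Amplite reagent was dispensed and luminescence recorded 10 min later.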
Each line names hits and unclear results; the compound was inactive in the other large screens. The call rests on the fitted dose curve; in most records, active means well fitted curve in the direction sought with a large enough effect; inconclusive means small, poorly fitted or top-dose-only effect, or another doubt; inactive means no such curve, though single readings can be large; an effect the other way counts as inactive or inconclusive.

Cc1ccc(NC(=O)CN2CCSc3ccc(S(=O)(=O)N4CCCC4)cc32)cc1C	none (no result: ELG1 genotoxic, Luc counter, SMN2 splice enh, Rab9 prom act, NPC1 prom act)
COCC1CCN(C(=O)c2cc(COc3cncc(Cl)c3)on2)C1 (centres undefined)	none (no result: Luc counter, SMN2 splice enh)
COc1cccc(CN2C(=O)CN(C3CCCCC3)C(=O)C2c2ccc(OC)c(OC)c2)c1 (centres undefined)	none (no result: ELG1 genotoxic, Luc counter, SMN2 splice enh, Rab9 prom act, NPC1 prom act)
Nc1ccccc1NC(=O)NC(=O)c1ccccc1	ELG1 genotoxic inconclusive, FLuc modulator 10.7µM, Rab9 prom act 2.24µM, NPC1 prom act inconclusive (no result: Luc counter, SMN2 splice enh)
O=C(CSc1nnc(-c2ccccc2Cl)o1)N1CCCCC1	ELG1 genotoxic 4.6µM, FLuc modulator 15µM, SMN2 splice enh 16µM, Rab9 prom act inconclusive, NPC1 prom act inconclusive
COc1ccc(N/C=C\C(=O)c2ccc(Br)cc2)cc1OC	FLuc modulator inconclusive, SMN2 splice enh inconclusive, Rab9 prom act inconclusive, NPC1 prom act inconclusive
CCc1nn(CC(=O)N2CCN(c3cccc(C)c3)C(C)C2)c(=O)c2cc3sccc3n12 (centres undefined)	none (no result: ELG1 genotoxic, Luc counter, SMN2 splice enh, Rab9 prom act, NPC1 prom act)
Cc1ccc(Cn2c(C)c(CNCc3ccccc3F)c(C(=O)O)c2C)cc1	none (no result: ELG1 genotoxic, Luc counter, Rab9 prom act, NPC1 prom act)
Cc1ccc(CNC(=O)c2c(-c3ccccc3Cl)noc2C)o1	none (no result: ELG1 genotoxic, Luc counter, SMN2 splice enh, Rab9 prom act, NPC1 prom act)
C=CCn1c(-c2ccccc2)nc2nc3ccccc3nc21	FLuc modulator 17µM
COc1ccc(Cn2ccnc2SCC(=O)Nc2ccc(C)cc2C)cc1	none (no result: ELG1 genotoxic, Luc counter, SMN2 splice enh, Rab9 prom act, NPC1 prom act)
COc1ccc2nc(SCc3nc(N)nc(Nc4ccccc4)n3)[nH]c2c1	FLuc modulator 13µM
Cc1ccc2nc(-c3ccc(NC(=O)CCS(=O)(=O)c4ccccc4)cc3)sc2c1	ELG1 genotoxic inconclusive, FLuc modulator 11µM, Rab9 prom act 0.32µM, NPC1 prom act 0.56µM (no result: SMN2 splice enh)
Cc1ccc(C)c(N2CCN(C(=O)C3CCCN(S(=O)(=O)c4ccc5c(c4)oc(=O)n5C)C3)CC2)c1 (centres undefined)	none (no result: ELG1 genotoxic, Luc counter, Rab9 prom act, NPC1 prom act)
O=C(N/N=C/c1c[nH]c2ccccc12)c1ccccc1Cl	FLuc modulator inconclusive (no result: Luc counter, SMN2 splice enh)
COCCCN1C(=O)c2ccccc2CC1(C)C(=O)NC1CCCCC1 (centres undefined)	none (no result: ELG1 genotoxic, Luc counter, Rab9 prom act, NPC1 prom act)
COc1cccc(NC(=O)Nc2ccccc2C(N)=O)c1	FLuc modulator 21µM
Oc1ccc(N=Nc2ccc3c(c2)OCCO3)c(O)c1	ELG1 genotoxic inconclusive, FLuc modulator 1.2µM, Rab9 prom act 1.1µM, NPC1 prom act 1.3µM (no result: Luc counter, SMN2 splice enh)
CCOc1cc(/C=N/NC(=O)c2cc(-c3cccc(OC)c3)n[nH]2)ccc1O	none (no result: ELG1 genotoxic, FLuc modulator, SMN2 splice enh, Rab9 prom act, NPC1 prom act)
CCOCC(=O)Nc1cccc(-c2nc3cccnc3s2)c1C	FLuc modulator 17µM (no result: Luc counter, SMN2 splice enh)
COc1cccc(NC(=O)COC(=O)c2c(F)cccc2Cl)c1	ELG1 genotoxic inconclusive, FLuc modulator inconclusive, Rab9 prom act inconclusive (no result: SMN2 splice enh)
c1ccc(OCc2nc(-c3ccncc3)no2)cc1	FLuc modulator inconclusive, Rab9 prom act inconclusive (no result: SMN2 splice enh)
COc1cc(/C=C2\C(=O)NN(c3ccccc3)C2=O)cc([N+](=O)[O-])c1O	FLuc modulator inconclusive
COc1ccc(NC(=O)CNc2cc(C)ccc2C)cc1S(=O)(=O)N1CCOCC1	none (no result: Luc counter, SMN2 splice enh)
O=C(COc1ccccc1Cl)N(Cc1ccco1)Cc1ccco1	none (no result: ELG1 genotoxic, Luc counter, Rab9 prom act, NPC1 prom act)
O=C(Nc1ccc2[nH]ccc2c1)c1ccccc1	ELG1 genotoxic inconclusive, FLuc modulator 3.38µM, Rab9 prom act 1.41µM, NPC1 prom act 0.562µM (no result: Luc counter, SMN2 splice enh)
COc1ccc2oc(=O)c(-c3nc(-c4ccc(C)c(C)c4)cs3)cc2c1	none (no result: ELG1 genotoxic, Luc counter, SMN2 splice enh, Rab9 prom act, NPC1 prom act)
COc1cc(C(=O)Nc2cccc(-c3nnc(-c4ccco4)o3)c2)ccc1OC(C)=O	FLuc modulator 15µM
CCN1CCN(c2ccc(NC(=O)c3cc4ccccc4cc3OC)cc2C)CC1	ELG1 genotoxic inconclusive, FLuc modulator 8.49µM, Rab9 prom act inconclusive (no result: Luc counter, SMN2 splice enh)
COC(=O)C1=C(C)NC(=O)/C1=C\c1cc(C)n(-c2ccccc2F)c1C	FLuc modulator 12µM, SMN2 splice enh 25µM
Cc1ccc(S(=O)(=O)N2CCc3nc(COc4ccccc4)c4c(c3C2)CO[C@@H](C)C4)cc1	none (no result: ELG1 genotoxic, FLuc modulator, Rab9 prom act, NPC1 prom act)
COc1cccc(Cn2ccn(-c3ccc(F)cc3)c(=O)c2=O)c1	none (no result: ELG1 genotoxic, Luc counter, SMN2 splice enh, Rab9 prom act, NPC1 prom act)
Cn1cccc1C(=O)N1CCC2(CCCN(c3cccc(-c4ccccc4)c3)C2)CC1	none (no result: ELG1 genotoxic, FLuc modulator, Rab9 prom act, NPC1 prom act)
CC1CCN(C(=O)CN2C(=O)c3ccccc3S2(=O)=O)CC1	ELG1 genotoxic inconclusive, Rab9 prom act 2.5µM, NPC1 prom act 3.5µM
Cc1cc(C)c(NC(=O)CCN2C(=O)c3ccccc3Sc3ncccc32)c(C)c1	none (no result: ELG1 genotoxic, Luc counter, SMN2 splice enh, Rab9 prom act, NPC1 prom act)
COc1cc(-c2noc(CCC(=O)Nc3cc(C)ccc3C)n2)cc(OC)c1OC	none (no result: ELG1 genotoxic, Luc counter, Rab9 prom act, NPC1 prom act)
O=C(Nc1cccc([N+](=O)[O-])c1)Nc1cccc([N+](=O)[O-])c1	none
Nc1ccc(-c2nc3c(Cl)cc(N)cc3[nH]2)cc1	FLuc modulator 21.3µM
CCc1ccc(CNC(=O)c2sc3ncccc3c2-n2c(C)ccc2C)cc1	none (no result: ELG1 genotoxic, Luc counter, SMN2 splice enh, Rab9 prom act, NPC1 prom act)
Nc1nc(-c2ccccc2)nc2sc3c(c12)CCCC3	ELG1 genotoxic 4.11µM, FLuc modulator 0.269µM, SMN2 splice enh 3.16µM, Rab9 prom act 1.78µM, NPC1 prom act 2.24µM
COc1ccc(S(=O)(=O)Nc2cccc(-c3ccc(N4CCCC4)nn3)c2)cc1OC	FLuc modulator 17µM (no result: ELG1 genotoxic, Luc counter, SMN2 splice enh, Rab9 prom act, NPC1 prom act)
Cc1ccc(-c2noc(COC(=O)c3ccco3)n2)cc1	FLuc modulator 9.5µM (no result: Luc counter, SMN2 splice enh)
O=C(Nc1cccs1)Nc1ccc(Br)cc1F	FLuc modulator 12µM
CCn1c(SCC(=O)Nc2nccs2)nnc1-c1ccc(C)cc1	none
O=C(Nc1ccc2c(c1)OCCO2)Nc1ccc2c(c1)OCO2	ELG1 genotoxic inconclusive, FLuc modulator 0.95µM, SMN2 splice enh 2.5µM, Rab9 prom act 0.1µM, NPC1 prom act 0.4µM
